# Screens from PubChem.
# aSyn UTR act – Activators working through SNCA 5'UTR binding (MLPCN); 300,000 compounds, 7.1% hits; AID 1814; alpha-synuclein 5'UTR reporter, activators screen; activity score, % (tested at 7.5 µM), hits read low; in the data active = activity score below about -60%
# * hit, by the source's call. A selection follows.
SMILES,aSyn UTR act
O=C(CN1CC(=O)Oc2ccccc21)OCC(=O)c1cccc(Br)c1,-66*
COc1ccc2nc(NC(=O)Nc3cccc4ccccc34)sc2c1,-103*
CCCCc1ccc(NC(=O)Nc2cccnc2)cc1,-102*
CCCCCc1ccc(-c2cn(Cc3ccc(C(=O)c4ccccc4)cc3)nn2)cc1,-138*
Cc1ccc(NC(=O)C2OCCc3ccccc32)cc1 (stereo not drawn),-133*
Cc1cc(/C=C(\C#N)C(=O)NCc2cccs2)c(C)n1-c1ccccc1F,-240*
Cc1cc(C)cc(NC(=O)N2CCc3ccccc3C2)c1,-111*
COc1ccc(-c2nc(C#N)c(NC(C)C)o2)cc1,-68*
O=C(/C=C/Nc1ccccc1O)c1ccco1,-87*
Cc1ccc(CNC(=O)c2ccc3c(=O)c(O)c(-c4ccc(C)cc4)[nH]c3c2)cc1,94
COc1ccc(-c2cn3cccnc3n2)cc1Br,-66*
O=C(NCc1cccs1)Nc1cccc(Cl)c1,-120*
Cc1[nH]c2ccccc2c1C(=O)C(=O)Nc1ccc2c(c1)OCCO2,-126*
CC(=O)c1sc(-c2ccc(Cl)cc2)nc1C,-101*
c1ccc(-n2nnc3c(N4CCOCC4)ncnc32)cc1,75
CN1CCN(CCCOc2ccc(-c3ccccc3)cc2)CC1,-63*
CC(C)C(=O)Nc1nc(-c2ccccc2)ns1,-182*
CSc1ccc(NC(=O)Nc2ccccc2C(N)=O)cc1,-92*
COc1ccc2c(c1)c(/C=N/Nc1nc3ccccc3[nH]1)c(C)n2C,-115*
CCOc1cc(/C=N/O)ccc1OCc1ccc(C)cc1,-68*
O=C(NCCCc1ccccc1)c1ccc(F)cc1,-101*
O=C(Nc1nc(-c2ccccn2)cs1)c1ccccc1-n1cnnn1,98
CC(C)CC(=O)Nc1ccc(-c2cn3cccnc3n2)cc1,-80*
CC(=O)Oc1c(-c2ccc(Br)o2)oc2ccccc2c1=O,-66*
CC(=O)c1c(CSc2ccccc2)oc2ccc(O)c(CN(C)C)c12,-63*
SMILES,aSyn UTR act
Clc1ccc2nc(-c3ccc(Cl)nc3)[nH]c2c1,-293*
O=C(C[n+]1ccc2ccccc2c1)c1ccc(NC(=O)c2ccccc2)cc1,-87*
Cc1cc(SCC(=O)c2cccs2)nc2ccccc12,-81*
O=c1c2ccccc2cnn1-c1nc2ccccc2[nH]1,98
CC(C)(C)NC(=O)CCCSc1nc2ccccc2s1,-133*
Cc1cc(OCC(=O)N2CCOCC2)ccc1[N+](=O)[O-],-76*
FC(F)Oc1ccc(N=C2SCC3CCCCN23)cc1 (stereo not drawn),-206*
Fc1cc(Br)ccc1COc1ccc(-c2nnco2)cc1,-133*
COc1ccc(OCCn2c(=O)sc3ccccc32)cc1,-142*
N#Cc1cc2cc3c(cc2nc1N1CCCCC1)OCCO3,-222*
O=C(Nc1ccn(Cc2ccccc2F)n1)c1ccc(COc2cccc(Br)c2)cc1,-150*
O=C(Nc1cccnc1)c1ccc([N+](=O)[O-])o1,-202*
Cc1ccnc(NC(=O)CCc2c[nH]c3ccccc23)c1,-71*
COc1cccc(C(=O)N/N=C(\C)c2ccc(NC(=O)Cc3ccccc3)cc2)c1OC,-88*
Cc1ccc2nc(SCC(=O)c3ccc(O)cc3O)[nH]c2c1,-220*
Cc1cc(C)n(-c2ccc(C(=O)Nc3nc4ccccc4s3)cc2)n1,-97*
COc1ccc(C2=NOC(C(=O)NCc3ccco3)C2)cc1 (stereo not drawn),-77*
COC(=O)C1=C(C)Nc2ccc(C)cc2S1,-64*
COc1cccc([C@@H]2Oc3ccc(OC)cc3C(=O)[C@H]2OC(=O)NCc2ccc3c(c2)OCO3)c1,-137*
COc1cccc(C(=O)Nc2ccc(C)cc2)c1,-127*
Cc1cccc(C)c1NS(=O)(=O)c1ccc(-c2cnc(C3CC3)o2)cc1,103
COc1ccc(CCN(C)C(=O)CCc2nnc(-c3ccccc3)o2)cc1OC,-86*
Cc1cc(N2CCOCC2)nc2ccc(NC(=O)CCC(=O)N3CCN(c4cccc(C(F)(F)F)c4)CC3)cc12,-72*
O=c1c(O)c(-c2ccc3c(c2)OCO3)oc2ccccc12,-133*
O=C(N/C=C/c1ccccc1)c1ccccc1,-135*
SMILES,aSyn UTR act
O=C(CC1Nc2ccccc2NC1=O)Nc1ccc2c(c1)OCO2 (stereo not drawn),-108*
COc1cc(/C=N\Nc2nc3ccccc3[nH]2)cc(OC)c1OC,-82*
Cc1ccc(CSc2nnc(SCC(=O)N/N=C/c3ccc(C(=O)O)cc3)s2)cc1,70
O=C(CN1CCCC1)Nc1nnc(-c2cccs2)s1,-118*
Cc1c(C(=O)/C=C/c2cccs2)oc2ccc(F)cc12,-202*
CCCCCn1cnc2sc(-c3ccccc3)cc2c1=O,-299*
CCn1c(C(=O)OC)cc2c1ccn2-c1ccc(F)cc1,-157*
Cc1cc(NC(C)c2ccccc2)n2ncc(-c3ccccc3)c2n1 (stereo not drawn),-83*
CCOc1cccc(OCCCOc2ccccc2)c1,-76*
COc1cccc(NC(=S)Nc2cccnc2)c1,-93*
O=C(N/N=C(\Cc1ncc[nH]1)c1ccccc1)c1ccccc1,74
N#C/C(=C\c1cccs1)c1nc2ccccc2[nH]1,-256*
Cc1ccc(NC(=O)CCSc2ccccn2)cc1,-145*
CCCc1nn(C)c(C(=O)Nc2ccccc2)c1Cl,-98*
O=C(Nc1ccc(Br)cc1)N1CCc2ccccc2C1,-161*
COc1cccc(-c2ccc(SCc3ccccn3)nn2)c1,-84*
Cc1cc(F)ccc1NC(=O)Nc1ccc2c(c1)OCO2,-72*
CNc1nc(-c2ccc3c(c2)CCN3C(=O)CC(C)(C)C)c(C)s1,-118*
Cc1ccc2nc(NC(=O)CN3C(=O)NC4(CCCCC4)C3=O)sc2c1,-82*
Cc1nc2ccc(NC(=O)Cc3ccccc3F)cc2s1,-175*
O=C(COC(=O)c1cccc(O)c1)c1ccccc1,-69*
Cc1ccccc1-n1nc(C)c2c(C(=O)NN)cc(-c3ccncc3)nc21,56
COc1cccc(-c2nc(-c3ccncc3)no2)c1,-114*
CC1Cc2cc(-c3csc(N)n3)ccc2O1 (stereo not drawn),-95*
O=C(Cn1c2ccccc2c(=O)c2ccccc21)N/N=C/c1ccc(N2CCCC2)c([N+](=O)[O-])c1,111
SMILES,aSyn UTR act
CC(=O)Nc1cccc(N/C=C(\C=O)c2nc3ccccc3o2)c1,-102*
CC(=O)c1c(C)[nH]c(C(=O)CSc2nnc(C)s2)c1C,-110*
Cc1cc([N+](=O)[O-])ccc1NC(=O)/C=C/c1cccs1,-158*
O=C(Nc1ccc(NC(=O)c2cccs2)cc1)c1ccco1,-232*
CCC(C)NC(=O)Cc1c(C)c2cc3c(cc2oc1=O)OC(C)(C)CC3 (stereo not drawn),-118*
Cc1cccc(-n2ncc3c(NCc4ccccn4)ncnc32)c1,-113*
N#C/C(=C\c1ccc(Sc2ccccc2)o1)c1nc2ccccc2[nH]1,-219*
CCN1CCN(c2ccc(NC(=O)c3ccc(F)cc3)cc2Cl)CC1,-94*
N#Cc1ccc(-c2cccs2)nc1SCc1cccnc1,90
CCCC(=O)N(CCN1CCOCC1)c1nc2c(F)cc(F)cc2s1,-86*
CCc1ccc(C2=NN(S(C)(=O)=O)C(c3cccs3)C2)cc1 (stereo not drawn),-92*
COc1ccc(Nc2c([N+](=O)[O-])ccc3c2=NC2(CCCCC2)N=3)cc1,-64*
CCOc1ccc2nc3sc(C(=O)N4CCN(C)CC4)c(N)c3cc2c1,-80*
COc1ccc(-c2c/c(=N\c3nc(-c4ccccc4)c(C)s3)c3ccccc3o2)cc1O,75
O=C1C(Cl)=C(NCc2cccnc2)C(=O)c2ccccc21,-141*
CCOC(=O)c1cc2c(C)n(-c3ccc(C)cc3)c(C)c2ccc1=O,-64*
